Laboratory results: PubChem BioAssay (Tox21)
Inconclusive results are not listed. The source made the active and inactive calls. Unless noted, the call rests on the fitted dose curve; in most records, active means well fitted curve in the direction sought with a large enough effect in the repeat runs; inconclusive means weak or mixed curves; inactive means no such curve, though single readings can be large; an effect the other way counts as inactive or inconclusive.

Tests used:
[1] = molecular target: Peroxisome proliferator-activated receptor delta (Homo sapiens) (UniProt Q03181); test: qHTS assay to identify small molecule agonists of the peroxisome proliferator-activated receptor delta (PPARd) signaling pathway (AID 743212; calls by dose curve;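 further: HEK293H cells with PPARd UAS beta-lactamase reporter GeneBLAzer system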)
Peroxisome proliferator-activated receptor delta (Homo sapiens), sequence (Q03181 whole entry, looked up): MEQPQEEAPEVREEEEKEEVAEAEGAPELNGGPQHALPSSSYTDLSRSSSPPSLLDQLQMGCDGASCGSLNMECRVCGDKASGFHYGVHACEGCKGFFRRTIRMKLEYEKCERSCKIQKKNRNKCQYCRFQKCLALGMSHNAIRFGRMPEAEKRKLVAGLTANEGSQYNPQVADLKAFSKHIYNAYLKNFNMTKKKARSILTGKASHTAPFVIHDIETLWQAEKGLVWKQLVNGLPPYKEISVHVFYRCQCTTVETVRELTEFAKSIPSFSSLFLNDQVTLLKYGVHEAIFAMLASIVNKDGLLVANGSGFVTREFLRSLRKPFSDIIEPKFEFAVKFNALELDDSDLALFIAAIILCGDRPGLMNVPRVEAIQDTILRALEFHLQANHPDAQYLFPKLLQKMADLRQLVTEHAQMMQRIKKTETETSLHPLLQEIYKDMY
How it was run: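 Steps: seed PPARd-bla HEK293H cells; incubate 5 h, 37 C, 5% CO2; add compounds in DMSO; incubate, 37 C; add LiveBLAzer B/G FRET substrate; hold 2 h at room temperature; measure fluorescence.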

[2] = qHTS assay to identify small molecule antagonists of the peroxisome proliferator-activated receptor delta (PPARd) signaling pathway - cell viability counter screen (AID 743213); further: nearly all actives have a fitted effect of over 50% in size
How it was run: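 Luminescence from CellTiter-Glo, added after the bla read and incubated 30 min at room temperature, gives viability of HEK293H PPARd-bla cells exposed to compounds for 17 h at 37 C with 300 nM L165041.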

[3] = molecular target: Peroxisome proliferator-activated receptor delta (Homo sapiens) (UniProt Q03181); test: qHTS assay to identify small molecule antagonists of the peroxisome proliferator-activated receptor delta (PPARd) signaling pathway (AID 743215; active means well fitted inhibition curve with a large enough effect in the signal ratio in the repeat runs, not every such curve was filed as active; the % refers to the signal ratio;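 further: cells stimulated with agonist L165041 at 300 nM final during compound exposure; series mostly up to about 62 µM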)
How it was run: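 Screen format: qHTS, antagonist mode. HEK293H PPARd-bla cells received compound and 300 nM L165041 (final), 17 h, 37 C. Beta-lactamase detected via FRET substrate fluorescence, 2 h, room temperature.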

[4] = qHTS assay to identify small molecule agonists of the farnesoid-X-receptor (FXR) signaling pathway - cell viability counter screen (AID 743218); further: nearly all actives have a fitted effect of over 45% in size
How it was run: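 Same-well cytotoxicity check on FXR-UAS-bla HEK 293T cells: 5 h attachment, 16 h compound at 37 C, CellTiter-Glo luminescence read at room temperature after 30 min.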

[5] = qHTS assay to identify small molecule agonists of the vitamin D receptor (VDR) signaling pathway - cell viability counter screen (AID 743224); further: series mostly up to about 63 µM; nearly all actives have a fitted effect of over 50% in size
How it was run: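 Counter screen for cytotoxicity: VDR-bla cells at 2,000 cells/well, 16 h compound exposure, then CellTiter-Glo luminescence after the beta-lactamase measurement.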

[6] = qHTS assay to identify small molecule antagonists of the farnesoid-X-receptor (FXR) signaling pathway - cell viability counter screen (AID 743221; active means well fitted cell-killing curve with a large enough effect in the repeat runs, not every such curve was filed as active; further: nearly all actives have a fitted effect of over 50% in size)
How it was run: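 After a 5 h settling period, FXR-bla HEK 293T cells receive compound and chenodeoxycholic acid (50 uM final) and incubate 16 h at 37 C; CellTiter-Glo luminescence, read after 30 min at room temperature, reports cell viability.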

[7] = molecular target: Vitamin D3 receptor (Homo sapiens) (UniProt P11473); test: qHTS assay to identify small molecule agonists of the vitamin D receptor (VDR) signaling pathway (AID 743222; calls by dose curve)
Vitamin D3 receptor (Homo sapiens), sequence (P11473 whole entry, looked up): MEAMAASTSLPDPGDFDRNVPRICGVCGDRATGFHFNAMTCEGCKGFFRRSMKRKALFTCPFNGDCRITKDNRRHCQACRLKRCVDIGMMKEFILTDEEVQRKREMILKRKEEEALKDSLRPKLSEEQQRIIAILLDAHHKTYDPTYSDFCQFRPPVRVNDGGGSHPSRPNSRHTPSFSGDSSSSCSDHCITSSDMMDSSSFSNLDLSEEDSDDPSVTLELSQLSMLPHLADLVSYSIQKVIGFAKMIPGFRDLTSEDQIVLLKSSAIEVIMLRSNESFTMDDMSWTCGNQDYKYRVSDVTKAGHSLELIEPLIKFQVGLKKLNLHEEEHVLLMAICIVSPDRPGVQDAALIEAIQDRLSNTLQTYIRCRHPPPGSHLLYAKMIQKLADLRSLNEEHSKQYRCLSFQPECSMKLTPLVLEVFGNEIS
How it was run: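 Using LiveBLAzer B/G FRET detection, agonism was scored in VDR-bla cells exposed overnight (16 h, 37C) to DMSO-dissolved compounds; substrate incubation was 2 h at room temperature.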

[8] = molecular target: Vitamin D3 receptor (Homo sapiens) (UniProt P11473); test: qHTS assay to identify small molecule antagonists of the vitamin D receptor (VDR) signaling pathway (AID 743223; active means well fitted inhibition curve with a large enough effect in the signal ratio in the repeat runs, not every such curve was filed as active; the % refers to the signal ratio)
How it was run: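 Reporter line VDR-bla; stimulus 1alpha,25-(OH)2 vitamin D3, 3 nM final; compound co-addition, 16 h 37C/5% CO2; LiveBLAzer B/G substrate 2 h RT; fluorescence intensity.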

[9] = molecular target: Bile acid receptor (Homo sapiens) (UniProt Q96RI1); test: qHTS assay to identify small molecule agonists of the farnesoid-X-receptor (FXR) signaling pathway (AID 743220; active means well fitted activation curve with a large enough effect in the signal ratio in the repeat runs, not every such curve was filed as active; the % refers to the signal ratio)
Bile acid receptor (Homo sapiens), sequence (Q96RI1 whole entry, looked up): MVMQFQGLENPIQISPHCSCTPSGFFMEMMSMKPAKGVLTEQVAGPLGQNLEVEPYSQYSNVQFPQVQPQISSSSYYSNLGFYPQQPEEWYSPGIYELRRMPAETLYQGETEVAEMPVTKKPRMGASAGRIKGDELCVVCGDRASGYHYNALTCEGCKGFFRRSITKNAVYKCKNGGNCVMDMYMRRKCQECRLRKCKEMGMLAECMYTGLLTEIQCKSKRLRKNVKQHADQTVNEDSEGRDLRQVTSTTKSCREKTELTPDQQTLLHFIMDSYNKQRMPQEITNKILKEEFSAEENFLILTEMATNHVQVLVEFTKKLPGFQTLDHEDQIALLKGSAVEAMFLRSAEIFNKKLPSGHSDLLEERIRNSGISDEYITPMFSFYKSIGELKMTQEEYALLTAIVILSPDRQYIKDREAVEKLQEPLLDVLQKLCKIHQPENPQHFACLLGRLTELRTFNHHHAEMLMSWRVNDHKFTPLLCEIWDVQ
How it was run: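 FXR-UAS-bla HEK 293T cells carrying a UAS-driven beta-lactamase reporter were plated for 5 h at 37C/5% CO2, then exposed to DMSO-dissolved Tox21 10K compounds for 16 h at 37C. A LiveBLAzer B/G FRET substrate was loaded for 2 h at room temperature before fluorescence reading.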

[10] = molecular target: Bile acid receptor (Homo sapiens) (UniProt Q96RI1); test: qHTS assay to identify small molecule antagonists of the farnesoid-X-receptor (FXR) signaling pathway (AID 743217; active means well fitted inhibition curve with a large enough effect in the signal ratio in the repeat runs, not every such curve was filed as active; the % refers to the signal ratio)
How it was run: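 Quantitative HTS, beta-lactamase reporter format: FXR-UAS-bla HEK 293T cells co-treated 16 h at 37 °C with compounds and 50 uM final chenodeoxycholic acid, then read by B/G FRET fluorescence.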
On the % scale 0 is the no-effect control and ±100 the full control effect.

O=C1Nc2ccc([N+](=O)[O-])cc2C1=O
inactive: outcome [1] | Potency [2] | outcome [3] | Potency [4] | Potency [5]

CC1=CC(=O)CC(C)(C)C1=O
inactive: outcome [1] | Potency [2] | outcome [3] | Potency [4] | outcome [6] | outcome [7] | outcome [8] | Potency [5]

O=C(O)C(=O)Cc1c[nH]c2ccccc12
inactive: outcome [1] | Potency [2] | outcome [3] | Potency [4] | outcome [6] | Potency [5]

CCOC(=O)COc1ccc2c(c1)CC(NCC(O)c1cccc(Cl)c1)CC2 (stereo unspecified)
inactive: outcome [1] | Potency [2] | outcome [3] | Potency [4] | outcome [7] | outcome [8] | Potency [5]

O=Cc1ccc(F)c(Br)c1
inactive: outcome [1] | Potency [2] | outcome [3] | Potency [4] | outcome [6] | outcome [7] | outcome [8] | Potency [5]

O=S(=O)(O)C(F)(F)F
inactive: outcome [1] | Potency [2] | outcome [3] | Potency [4] | outcome [7] | outcome [8] | Potency [5]

CCCC1CCC(=O)O1 (stereo unspecified)
inactive: outcome [1] | Potency [2] | outcome [3] | Potency [4] | outcome [7] | outcome [8] | Potency [5]

CC(C)(C)C1CCCCC1=O (stereo unspecified)
inactive: outcome [1] | Potency [2] | outcome [3] | Potency [4] | outcome [6] | Potency [5]

Cc1c(N)cccc1N
inactive: outcome [1] | Potency [2] | outcome [3] | Potency [4] | outcome [6] | outcome [8] | Potency [5]

Cc1cccc(C)c1NC(=O)CN1CCCCCC1
inactive: outcome [1] | Potency [2] | outcome [3] | Potency [4] | outcome [6] | outcome [7] | outcome [8] | Potency [5]

CO[C@@]1(NC(=O)CSCC#N)C(=O)N2C(C(=O)O)=C(CSc3nnnn3C)CS[C@@H]21
inactive: outcome [1] | Potency [2] | outcome [3] | Potency [4] | outcome [6] | outcome [7] | Potency [5]

O=C(O)[C@@H](O)[C@H](O)[C@H](O)[C@@H](O)C(=O)O
inactive: outcome [1] | Potency [2] | outcome [3] | Potency [4] | outcome [6] | Potency [5]

O=C(O)[C@@H]1CSCN1
inactive: outcome [1] | Potency [2] | outcome [3] | Potency [4] | outcome [7] | outcome [8] | Potency [5]

Cc1c(-c2ccccc2)oc2c(C(=O)OCCN3CCCCC3)cccc2c1=O
inactive: outcome [1] | Potency [2] | outcome [3] | Potency [4] | outcome [8] | Potency [5]

ICCc1ccccc1
inactive: outcome [1] | Potency [2] | outcome [3] | Potency [4] | outcome [7] | outcome [8] | Potency [5]

NC(Cc1ccc(F)cc1)C(=O)O (stereo unspecified)
inactive: activation [1] 5.3% [at 5.95 µM] | viability change, negative = cytotoxic [2] 5.29% [at 6.26 µM] | ratio activity, negative = inhibition [3] 5.05% [at 6.26 µM] | viability change, negative = cytotoxic [4] 4.49% [at 5.95 µM] | activity change, negative = cytotoxicity [6] -10% [at 5.95 µM] | activation [7] 5.15% [at 6.01 µM] | activity change, negative = inhibition [8] 0.285% [at 6.95 µM] | activity change, negative = cytotoxicity [5] 0.52% [at 5.95 µM]

NCCCN1CCN(CCCN)CC1
inactive: outcome [1] | Potency [2] | outcome [3] | Potency [4] | outcome [6] | outcome [7] | outcome [8] | Potency [5]

CC(Oc1c(Cl)cccc1Cl)C1=NCCN1 (stereo unspecified)
inactive: outcome [1] | Potency [2] | outcome [3] | Potency [4] | outcome [8] | Potency [5]

NS(=O)(=O)c1cc(-c2nn[nH]n2)c(NCc2cccs2)cc1Cl
inactive: outcome [1] | Potency [2] | outcome [3] | Potency [4] | outcome [6] | outcome [7] | outcome [8] | Potency [5]

CN(C)Cc1ccccc1
inactive: outcome [1] | Potency [2] | outcome [3] | Potency [4] | outcome [6] | outcome [8] | Potency [5]

Nc1cccc(S(=O)(=O)O)c1
inactive: outcome [1] | Potency [2] | outcome [3] | Potency [4] | outcome [6] | Potency [5]

CN(C)CCOc1ccccc1Cc1ccccc1
inactive: outcome [1] | Potency [2] | outcome [3] | Potency [4] | outcome [7] | outcome [8] | Potency [5]

Cc1cn([C@@H]2O[C@H](CO)[C@@H](O)[C@@H]2F)c(=O)[nH]c1=O
inactive: outcome [1] | Potency [2] | outcome [3] | outcome [6] | outcome [7] | outcome [8] | Potency [5]

NC(=O)NS(=O)(=O)c1ccc(Cl)cc1
inactive: outcome [1] | outcome [3] | Potency [4] | outcome [9] | outcome [7] | outcome [8] | Potency [5]

CO[Si](C)(C)OC
inactive: outcome [1] | Potency [2] | Potency [4] | outcome [6] | Potency [5]

CCCC(CCC)(C(=O)OCC)C(=O)OCC
inactive: outcome [1] | Potency [2] | outcome [10] | Potency [4] | outcome [9] | outcome [6] | outcome [8] | Potency [5]

COc1ccccc1OCC(O)COC(N)=O (stereo unspecified)
inactive: outcome [1] | Potency [2] | outcome [3] | outcome [6] | Potency [5]

O=C(O)c1cccc(Cl)c1Cl
inactive: outcome [1] | outcome [3] | Potency [4] | outcome [6] | outcome [7] | outcome [8] | Potency [5]

OCCN1CCN(CCO)CC1
inactive: outcome [1] | Potency [2] | outcome [3] | outcome [7] | outcome [8] | Potency [5]

Cc1ccc(C)c(N)c1
inactive: outcome [1] | Potency [2] | Potency [4] | outcome [9] | outcome [6] | outcome [7] | Potency [5]

CCCCCCCOC(=O)CCC
inactive: outcome [1] | outcome [3] | Potency [4] | outcome [6] | outcome [7] | outcome [8] | Potency [5]
